Test results as given in ChEMBL document CHEMBL3988442, “University of Dundee, Small-Polar-MMV Screening Library” (2021).
Among all 53,000 compounds or so, about 900 (1.7%) showed an effect of 50% or more. The sample holds strong results, similar compounds and a random draw of the others, so the mix is not that of the screen.

Test system: Mycobacterium tuberculosis
Assay: Cornell - Phenotypic assay to identify agents that inhibit growth of Mycobacterium tuberculosis
Assay type: functional
Set-up: scale not given: direction of the effect not stated beside the values
Details: 10 mM as filed; unlikely as a test dose

Row | Compound | Percent Effect [%]
1 | Cc1cnc(C)c(N2CCC(C(=O)O)(n3ccc(C(C)(C)C)n3)CC2)n1 | 5.905
2 | Nc1ncc(-c2ccc(NC(=O)[C@@H]3CCCCN3)cc2)cn1 | -8.73
3 | COc1cc(C(=O)N(CCC#N)Cc2ccccn2)ccc1C | 2.226
4 | COc1cc(Oc2ccc(C(F)(F)F)cn2)ccc1CN1CCCC1 | 21.65
5 | Cc1ccc(-c2noc(C3CCN3C(=O)c3c(C)noc3C)n2)s1 (configuration not stated) | 48.41
6 | CCc1ccc(C(=O)N2CCC(Nc3ccc(C)nn3)CC2)o1 | 29.19
7 | COc1c(CNCC(O)c2ccccc2F)c(C(C)C)nn1C (configuration not stated) | -39.06
8 | O=C(c1ccccn1)N1CCC(Oc2cccnc2)CC1 | -17.68
9 | CCn1ccc(-c2cc(C(=O)O)n3ncc(Br)c3n2)n1 | 19.03
10 | Cc1ccc(-n2nnc(C(=O)NCC3CCCCC3)n2)cc1 | 32.3
11 | COc1ccc(C2CN(c3nc(C)cc(C)n3)CCN2C(C)=O)cc1 (configuration not stated) | 37.66
12 | COc1ccccc1C(=O)N1CC(=O)N(CC(C)C)CC(O)C1 (configuration not stated) | 11.6
13 | O=C(C[S+]([O-])Cc1cccc(Cl)c1)NC1CCCC1 (configuration not stated) | 37.46
14 | COc1cccc(-c2nc(C)c(C(=O)N[C@@H](CCSC)C(=O)O)s2)c1 | 4.928
15 | O=C(Cc1ccccc1O)Nc1ccc(N2CCCC2)nc1 | -5.098
16 | O=C(O)CC(CC(=O)NCCc1cccs1)c1cccs1 (configuration not stated) | 23.94
17 | Cc1nc(C)c(C(C)NCc2c(C(C)C)nn(C)c2N(C)C)s1 (configuration not stated) | 21.22
18 | O=C(Cc1cccnc1)N1CC(Cc2nccc3cc[nH]c23)C1 | 4.598
19 | CCN1CCN(c2nsc(-c3cccnc3)c2C#N)CC1 | 8.063
20 | CC(=O)Nc1cccc(OCCNC(=O)N(C)Cc2ccco2)c1 | 2.051
21 | O=C(Cc1cccs1)NCc1ccnc(C2CCCOC2)n1 (configuration not stated) | 6.218
22 | CC(C)c1nc(C2CCCN2CCc2ccccn2)no1 (configuration not stated) | -3.374
23 | O=C(c1ccncn1)N1C[C@H]2CCC[C@@]2(COCC2CCOCC2)C1 | 2.154
24 | N#Cc1cccnc1N1CCC(OCCc2ccccc2)CC1 | 33.41
25 | Cc1[nH]n(-c2ccccc2)c2nnc(N)c1-2 | 107.4
26 | Cc1cc(C)n(CC2CN(CC(=O)NC(C3CC3)C3CC3)CCO2)n1 (configuration not stated) | -31.15

Row | Compound | Percent Effect [%]
27 | Cc1c(C(=O)NC2CCCOC2)nnn1-c1ccccc1 (configuration not stated) | -4.644
28 | Cc1cnc(Nc2cccc(C3CCCN3Cc3cn(C)nc3C)n2)s1 (configuration not stated) | 23.5
29 | CCN(Cc1ncc(C(C)(C)C)o1)Cc1ccccc1C | -5.269
30 | CCCc1nnc2sc(CC3CN(Cc4ccccc4)CCO3)nn12 (configuration not stated) | 22.38
31 | O=C(N1CCCO1)[C@@]12CCO[C@@H]1CCN(Cc1ccccn1)C2.O=C(O)C(F)(F)F.O=C(O)C(F)(F)F | 16.34
32 | Cc1ccc(CNC(C)(C)c2noc(C(C)(C)C)n2)o1 | -0.4607
33 | c1cnc(CC2COCCN(C3CCCCC3)C2)cn1 (configuration not stated) | 63.08
34 | CCOc1ccccc1C(=O)NS(=O)(=O)c1ccc2c(c1)OCCCO2 | 27.03
35 | CCOC(=O)COc1cccc(NC(=O)C2COCCO2)c1 (configuration not stated) | 12.18
36 | COc1cccc(OCc2cc(C(=O)N3CC(O)C3)n[nH]2)c1 | 3.061
37 | Cc1nccn1CCCn1cncc1-c1ccc2c(c1)CCC(C)N2C.Cl (configuration not stated) | 54.25
38 | CCc1ccc(CN2C[C@@H](c3nc(C)no3)C[C@H]3OCC[C@H]32)o1.O=C(O)C(F)(F)F | 28.15
39 | Cc1cc2ccccc2n1CCC(=O)N1CCC2(CC1)CNC(=O)C2 | -9.599
40 | O=C(Cc1cccnc1)N1CCCC(n2cncn2)C1 (configuration not stated) | -17.88
41 | CC(C)(C)n1ncc(NCc2ccccc2)c(Cl)c1=O | -56.94
42 | Cc1cc(CN(C)Cc2csc(-c3ccc(C(C)C)cc3)n2)no1 | 47.23
43 | OC[C@H]1CCCN1c1nccc(-c2c[nH]nc2C2CCCCC2)n1 | 4.191
44 | Cc1noc(-c2c[nH]nc2C2CCCN2C(=O)c2ccccc2)c1C (configuration not stated) | -2.6
45 | CCNC(=O)[C@@H]1C[C@H](NC(=O)Cn2ccnc2)CN1Cc1ccsc1 | 104.2
46 | CC(C)C(=O)NCCCNC(=O)Nc1cc(-c2ccccc2)ns1 | 30.68
47 | CC(C)Nc1oc(-c2ccc(S(=O)(=O)N(C)C)o2)nc1C#N | -45.52
48 | O=C(O)C(F)(F)F.O=C(O)C(F)(F)F.c1cnn(CCCO[C@@H]2CC[C@H]3[C@H]2OCCN3CC2CCOCC2)c1 | -30.39
49 | COc1ccc(C(=O)NC2CC2)c(OC)c1 | 29.69
50 | CN(Cc1nc2ccccc2n1C)C(=O)CCc1cscn1 | 3.18
51 | CC(=O)N1CCC(c2ncc(C(=O)Nc3ccccc3)c(C)n2)CC1 | 16.5
52 | CN1C[C@@H](C(=O)NC2CC2)[C@@]2(COc3ccc(F)cc3C2=O)C1 | -27.17

Row | Compound | Percent Effect [%]
53 | Cc1nc2c(c(NCc3ccc(-c4ccccn4)s3)n1)CCNCC2 | 10.6
54 | CNc1nc(CS(=O)(=O)c2ccccc2)cs1 | 106.2
55 | Fc1cccc(Nc2nc(N3CCCC3)nc3c2CNCC3)c1 | 102.5
56 | O=C(c1cccc(-n2cnnc2)c1)N1C[C@@H](O)[C@H](N2CCOCC2)C1 | 40.33
57 | Cc1nc(NCc2ccc(C)o2)cc(C2CCNCC2)n1 | -17.21
58 | CCNc1ncc(C(=O)NCc2ccc3nsnc3c2)cn1 | 105.6
59 | Cc1c[nH]c(C2COCCN2C(=O)c2ccc(=O)[nH]n2)n1 (configuration not stated) | 0.9699
60 | Cn1cc(CC2CCN(C(=O)NCCc3cccc(O)c3)C2)cn1 (configuration not stated) | 9.063
61 | CSCCCN1CCN(c2ccc(Cl)cn2)CC1 | 62.54
62 | Cc1cnn(C2CN(Cc3nc(-c4ccccn4)no3)C2)c1 | -25.23
63 | Cc1cc(C)nc(C2CCN(C(=O)c3cncnc3C)C2)n1 (configuration not stated) | -38.99
64 | CC(=O)NCCNC(=O)Nc1ccc(Br)cc1C(C)C | -45.7
65 | CCSc1ncccc1C(=O)NCc1ccc(N(C)C)cc1 | 4.638
66 | O=C(c1cnccn1)N1CC(S(=O)(=O)c2ccc(Cl)cc2)C1 | 17.17
67 | CCC(=O)Nc1ccc2c(c1)C1(CCOCC1)CN2CCF.O=C(O)C(F)(F)F | 2.387
68 | Cc1ccc(CN2CCN(CC3CC3)[C@@H]3CS(=O)(=O)C[C@@H]32)cc1C | 21.5
69 | Cc1cc2nccc(C3CCCN(C(=O)c4ccccc4F)C3)n2n1 (configuration not stated) | 8.36
70 | COCCNC(=O)c1sc2ccccc2c1C1CCC(CN)CC1.Cl (configuration not stated) | -3.556
71 | COCC(=O)N1CCCC(c2nc(N)ncc2-c2cccc(F)c2)C1 (configuration not stated) | 3.898
72 | Cc1n[nH]c(C)c1CCC(=O)N[C@@H]1CCC[C@@H](Oc2ccccc2)[C@@H]1O | -14.05
73 | CCn1nc(C)c(CNC(=O)c2nnc3ccc(Cl)cc3n2)c1C | 64.24
74 | CN(Cc1nnc(-c2cccs2)o1)C(C(N)=O)c1cccc(F)c1 (configuration not stated) | 15.31
75 | c1ccc2oc(CCCN3CCCCC3Cn3cncn3)nc2c1 (configuration not stated) | 60.48
76 | CC(C)(O)C1CCN(C(=O)Nc2nc(-c3ccccc3)ns2)CC1 | 105.1
77 | Cc1nc(C(C)N2Cc3ncccc3C2=O)cs1 (configuration not stated) | 12.56
78 | CN(C)CCNCCC(c1ccccc1)C1CCOC(C)(C)C1.O=C(O)C(=O)O (configuration not stated) | 21.42

Row | Compound | Percent Effect [%]
79 | N#CCCCOc1cccnc1NC(=O)CC1CCCCC1 | -14.31
80 | Cc1ccc(CN2CCc3onc(C(=O)Nc4cccnc4)c3C2)o1.O=C(O)C(F)(F)F.O=C(O)C(F)(F)F | 61.31
81 | CNC(=O)NC(=O)CN1CCN(c2ccc(C(=O)OC)cc2)CC1C (configuration not stated) | -3.666
82 | NC(=O)C1CCN(C(=O)NCc2ccc(-c3ccn[nH]3)cc2)CC1 | -27.61
83 | CN1CCN(c2nc(O)cc(Cc3ccccc3F)n2)CC1 | 10.81
84 | CCOC(=O)C1=NOC(Cc2cc(OC)c3c(c2)OCO3)C1 (configuration not stated) | 94.96
85 | CN1C(=O)C(C)(C)COc2ccc(NS(=O)(=O)Cc3ccccc3)cc21 | -4.912
86 | CCS(=O)(=O)N1CCc2ccc(NC(=O)Nc3cccc(C#N)c3)cc21 | 83.89
87 | Cc1cccc(CN2C[C@@H]3CN(C(=O)C4CCOC4)C[C@@H]3C2=O)c1 (some centres not stated) | 4.733
88 | O=S(=O)(Nc1cnc(N2CCCC2)nc1)c1ccc(OC(F)(F)F)cc1 | 94.98
89 | CC(C)NC(=O)N1CCC[C@H]1C(=O)NCCCc1cccc(F)c1 | -6.686
90 | COc1cccc(N2CCN(Cc3ccc4occc4c3)CC2=O)c1 | 21.65
91 | NCc1cn(-c2ccccc2C(=O)NCc2ccccc2Cl)cn1 | -8.218
92 | CCCS(=O)(=O)N1CCN(c2ccnc(N3CCCC3)n2)CC1 | -0.1963
93 | CN(C)C(=O)c1cncnc1-c1ccc(CNC(=O)C2CC2)cc1 | 37.26
94 | CC(C)n1ccc2c(NC(=O)c3n[nH]c4c3CCC4)cccc21 | 48.39
95 | Cc1cccc(SC2CCN(C(=O)CCCn3cnnn3)CC2)c1 | 50.26
96 | CCOCC(O)CN1CCN(C(=O)c2ccsc2)CC1 (configuration not stated) | 106.2
97 | COc1cccc(S(=O)(=O)N2CCOC(C)(C(N)=O)C2)c1 (configuration not stated) | 8.35
98 | Cc1cc(NC(=O)C2CCN(c3nnc(C)c(C)c3C#N)CC2)no1 | -12.4
99 | Cc1cc(C[C@@H]2CCC[C@H]2NCc2cc(C)c(O)c(C)c2)on1.O=C(O)CC(O)(CC(=O)O)C(=O)O | 77.55
100 | O=C(O)C1CCCN1c1nc(-c2ccc(Cl)cc2)cc(C(F)(F)F)n1 (configuration not stated) | 38.69
101 | CN(C)c1nccc(NCc2cc(-c3ccco3)n[nH]2)n1 | 37.45
102 | CCS(=O)(=O)Nc1cnn(Cc2cccc(F)c2)c1 | 14.06
